# Among all 69,000 compounds or so, about 8,600 (12%) showed an effect of 50% or more. The entries come from a sample that favours strong results as a whole.
# System: Plasmodium berghei
# Test: Screen against P. berghei liver stage (PbLuc), transformed with Luciferase, at 10uM
# Format: functional, HepG2
# Settings: tested at 10 uM
row,Compound,INHIBITION [%]
1,O=C(NC[C@H]1OC[C@@H]2CN(Cc3ccco3)CC[C@@H]21)c1cscn1,-72
2,O=C([C@H]1C[C@H]2OCC[C@H]2N(CCc2ccccc2)C1)N1CCCCO1,-0.569
3,O=C(c1ccc[nH]1)N1CCCn2c(nnc2Cn2cccn2)C1,-17.2
4,COc1ccc(Oc2nccc3occc23)cc1CN1CCCC1,-4.23
5,O=C1N(Cc2ccc(Cl)cc2)CCC12CCCNC2 (stereo not drawn),3.81
6,CC(C)N(C)C(=O)C1CCC(=O)N(CCc2cccc(F)c2)C1 (stereo not drawn),52.3
7,CC(=O)N(Cc1noc(C)n1)C1CCN(CC2(O)CCCCC2)C1 (stereo not drawn),33.7
8,CN(C)CCO[C@@H]1CC[C@H]2[C@H]1OCCN2C(=O)c1ccccc1F,35.2
9,O=C(c1cccnc1)N1C[C@H]2CC[C@@H](C1)N(Cc1cccc(Cl)c1F)C2,-48.4
10,COc1cccc(C(=O)N2CCOC3(CCCN(C(C)=O)C3)C2)c1 (stereo not drawn),33.4
11,COc1ccccc1CNC(=O)C[S+]([O-])Cc1cc(C)on1 (stereo not drawn),-9.19
12,CCOc1cccc(C(=O)N2CCCn3nc(CCC(=O)O)cc3C2)c1,-19
13,CCCc1noc(CN2CCC(NC(=O)c3ccc(C)s3)CC2)n1,25
14,COc1c(C2CCCN2C(=O)c2cnccn2)c(C)nn1C (stereo not drawn),5.7
15,Cc1sc2nc(CCN)nc(N(CCN(C)C)CC3CCCO3)c2c1C (stereo not drawn),51.3
16,Cc1ccc(CN2CCc3ncnc(-c4ccncc4)c3CC2)o1,-4.32
17,CCCc1n[nH]cc1C(=O)NCC1COc2cc(OC)ccc2C1 (stereo not drawn),-3.83
18,CN1C[C@H](c2ccccc2)[C@H]2CN(C(=O)Cc3ccc(O)cc3)CC[C@H]21,27.35
19,Cc1cnccc1CNCc1ccc(OC23CCCN(CC2)C3)cc1 (stereo not drawn),21.525
20,Cc1ccc(SCC2CNc3nc4ccccc4c(=O)n32)c(C)c1 (stereo not drawn),49.9
21,COc1ncccc1C(=O)N1CCCC(n2ccnc2C)C1 (stereo not drawn),54.7
22,Cc1ccc(S(=O)(=O)NC(=O)COc2cccc(C(N)=O)c2)s1,11.2

row,Compound,INHIBITION [%]
1,O=C(NCc1cccs1)[C@H]1CO[C@H]2CCN(C3CCCC3)C[C@H]2C1,17.7
2,CC(C)SCC(=O)N1CCCn2nc(C(=O)Nc3ccccc3)cc2C1,-59.9
3,CCC(C)CS(=O)(=O)NC(=O)C1CCC1 (stereo not drawn),62.3
4,CC(Cn1ccnc1)NC(=O)Cc1ccc2c(c1)OCCO2 (stereo not drawn),-21.8
5,CC(=O)c1ccc(-n2c(C)cn(CCC(=O)NC(N)=O)c2=O)cc1,12.7
6,Cc1cc(C)n(-c2cncc(NCCNC(=O)C(C)(C)C)n2)n1,34.9
7,CN(CC(C)(CO)CO)C(=O)Nc1cc(F)cc(F)c1,18.9
8,CSc1ccc(-c2cc(CN)nc3ccnn23)cc1,13
9,Cc1ccc(CN2CCC3(CC2)CN(c2cnn(C)c2)C(=O)CO3)o1,-2.17
10,CCc1c(C(=O)Nc2ccc(F)c(C(=O)NC)c2)cnn1CC(C)C,30.9
11,Cc1cnn(CC2CCCN2C(=O)c2csc(-c3nnc[nH]3)n2)c1 (stereo not drawn),-73.2
12,COC(=O)C1CCN(c2cc(C)nc(-c3ccncc3)n2)CC1,-53.5
13,CC(C)CN1CCN(C)C(CCO)C1 (stereo not drawn),34.4
14,Cn1ccc2c(C(=O)N3CCCC3c3noc(C4CC4)n3)cccc21 (stereo not drawn),19.2
15,Cc1nc2n(n1)CC(NCCC(=O)Nc1cc(C)on1)CC2 (stereo not drawn),-3.2
16,c1ccc(CN2Cc3[nH]nc(COc4cccnc4)c3C2)nc1,25.8
17,CCC1CN(CC(=O)NCCC#N)CCO1 (stereo not drawn),52.6
18,O=C(CCc1nc2cc(Br)cnc2[nH]1)NCCN1CCOCC1,-7.28
19,CN(Cc1cc[nH]n1)C(=O)c1ccc2c(c1)nc(N1CC[C@H](O)C1)n2C,22.6
20,CC(C)CCN1CCN(C(=O)c2ccc(=O)[nH]n2)CC1,47
21,CO[C@H]1CN(C(=O)c2ccc3oc(C)cc3c2)C[C@@]12CCCO2,63.4
22,Cc1ccc(N2CCCC(NCc3cccs3)C2)nn1 (stereo not drawn),-19.4

row,Compound,INHIBITION [%]
1,Cn1cc(C2CCCN2C(=O)CCCc2ccccn2)cn1 (stereo not drawn),62.6
2,COC(=O)CCN(C)C(=O)c1csc(Cc2ccccc2F)n1,91.3
3,CC[S+]([O-])CCc1nc(CC(C)C)nn1-c1ccc2c(c1)OCCO2 (stereo not drawn),30.3
4,COCc1ccc(C(=O)N2CCC(c3cc4nccnc4[nH]3)CC2)cc1,66.5
5,COC(=O)CC(c1ccc(OC)c(O)c1)c1oc(C)cc(=O)c1O (stereo not drawn),3.31
6,CC1CN(C)c2ccccc2CN1C(=O)c1cscn1 (stereo not drawn),-4.15
7,CN(C)c1cc(C2CCCN(C(=O)Cn3cc(Cl)cn3)C2)ccn1 (stereo not drawn),2.71
8,CCC(C)(COc1ncccc1Cl)NCC(=O)NCC(C)C (stereo not drawn),57.4
9,COc1ccccc1S(=O)(=O)N1CCN(C)[C@@H]2CS(=O)(=O)C[C@@H]21,39.6
10,CN(Cc1ccncc1)C1CC2(CCN(c3ncccn3)CC2)C1,58.7
11,O=C(c1cc2c(s1)CCC2)N1CCC(c2ccncc2)CC1,32.3
12,Cc1ccc(-c2nc(CN(Cc3cccs3)C3CCS(=O)(=O)C3)cs2)o1 (stereo not drawn),87.6
13,COc1ccccc1C(C)(C)NC(=O)c1cc(NC(C)=O)ccc1F,-52.3
14,CCNc1cc2c(nn1)CCN(C(=O)c1nccnc1N)C2,23.5
15,O=C(NCCNc1ccccn1)Nc1cc(C(F)(F)F)c[nH]c1=O,7.4
16,O=C(c1cccc(F)c1)N1CC[C@@H]2CN(c3ncccn3)CCO[C@@H]2C1,48.6
17,O=C(NCCOc1ccccc1)Nc1cc(C(F)(F)F)c[nH]c1=O,9.895
18,CCN(CCCc1ccccc1C)S(C)(=O)=O,14.1
19,CCC(O)CN(C)Cc1nnc2ccccn12 (stereo not drawn),61.8
20,CN(C)S(=O)(=O)c1ccc(CNc2ccc(Cl)cn2)cc1,79.8
21,COc1cc(N2CCOC(c3ccc(F)cc3)C2)ncn1 (stereo not drawn),55.2
22,O=C(c1ccccn1)N1C[C@H]2CC[C@@H](C1)N(C(=O)c1ccsc1)C2,20.6

row,Compound,INHIBITION [%]
1,Cc1n[nH]c(C)c1CCCNCc1cn(CCC(N)=O)c2ccccc12,66.7
2,COc1ccc(C2CCN(Cc3cscn3)CC2)cc1,37.7
3,CNC(=O)c1ccc(C2CN(c3cc(C)nc(N)n3)CCO2)nc1 (stereo not drawn),25.855
4,C1CN(Cc2noc(C3CC3)n2)CCN(Cc2nnc(C3CC3)o2)C1,74.9
5,COCC1c2c(cnn2CC2CC2)CCN1Cc1nccs1 (stereo not drawn),7.11
6,COc1ncnc2c1CCN(Cc1nccs1)CC2,-20.1
7,CC(C)C(=O)NCc1cccc(N2CCCCC2=O)c1,19.4
8,Cc1ncc2c(n1)CN(CC(=O)NCCOc1ccccc1)CC2,-3.7
9,CCc1cc(N(C)CCc2c(C)n[nH]c2C)ncn1,23
10,OCC1(Cc2cccc(Cl)c2)CCCN(c2ncccn2)C1 (stereo not drawn),11.4
11,FC(F)(F)c1cc(NCCCn2cccn2)nc(-c2cccnc2)n1,15.1
12,CN1CCNC(Cc2ccc(-c3cccs3)cc2)C1=O (stereo not drawn),-52.6
13,Cc1nnc(CNC(=O)CC2CCc3ccccc32)o1 (stereo not drawn),13
14,CNc1cc(C2CCCN2C(=O)CCc2ccccc2F)ccn1 (stereo not drawn),22
15,Cc1cc(C(=O)NCC2CCC3(CC2)OCCO3)[nH]n1,41.4
16,Fc1cccnc1N1CCOCC2(CCCN(c3nncs3)C2)C1 (stereo not drawn),12.6
17,COc1cccc(C(C(=O)O)N2CCC(Cn3cccn3)CC2)c1OC (stereo not drawn),19.8
18,CCCS(=O)(=O)NC(C)C(=O)NCc1ccnc(N2CCCC2)c1 (stereo not drawn),14.4
19,CC(C)NC(=O)c1nc(COc2ccc3c(c2)OCO3)no1,32.8
20,COc1ccc(CC2CCCN2CCCC#N)cc1 (stereo not drawn),35.9
21,CCN(CC1CCOC1)C(=O)c1cc(OC)c2c(c1)OCCO2 (stereo not drawn),30.9
22,Cc1nn(C)c(C)c1-c1ccc(=O)n(C(C)C(=O)NC2CCCC2)n1 (stereo not drawn),35.05

row,Compound,INHIBITION [%]
1,CCCS(=O)(=O)N1C[C@@H](c2ccccc2)[C@@]2(CCNC2=O)C1,53.9
2,CC(C)=CCN1CCOC(Cn2cccn2)C1 (stereo not drawn),19.5
3,c1cncc(N2CCCn3nnc(CN4CCOCC4)c3C2)c1,7.67
4,O=C1CCCCN1CSc1nnnn1-c1ccc(Cl)cc1,30.4
5,Cc1ccccc1OCCN1CCCC1CS(N)(=O)=O (stereo not drawn),-55.2
6,CSc1nnc(C2CCN(C(=O)N3CCCC3)CC2)n1C,16.185
7,CCOc1ccc2cc(C(=O)NCCNc3ccc(C)nn3)[nH]c2c1,-21.9
8,CCOC(=O)CNC(=O)NCc1cccn1Cc1ccccc1F,56.5
9,CN(C)c1ccc(C(=O)N2CCC(c3cc4cnccc4[nH]3)CC2)cc1,51.75
10,CN(C)c1ccc(C(=O)NCc2csc(Br)c2)cn1,1.75
11,CN1CCC(c2cnc(NCc3nccn3C)cn2)CC1,33.2
12,O=c1ccc2c([nH]1)CCC(NCc1ccncc1)C2 (stereo not drawn),11.5
13,COC(=O)c1sc2cccc(F)c2c1CNC(=O)C1CCCO1 (stereo not drawn),-1.37
14,O=C(N[C@@H]1CCN(Cc2cc3ccccc3s2)C[C@H]1O)c1cccnc1,22
15,O=C(c1ccc2c(c1)CCO2)N1CCN(c2cnccn2)CC1,-32
16,COCCN1CCCC2(CCN(c3ccsc3)C2=O)C1 (stereo not drawn),39.2
17,COCC1CN(Cc2ccsc2)Cc2nn(C)cc21 (stereo not drawn),22.2
18,CN(C)C1COC2(CCN(Cc3ccncc3)CC2)C1 (stereo not drawn),29.9
19,CC(=O)Nc1ccc(CNc2cccc(CS(C)(=O)=O)c2)cc1,34.6
20,Cc1cccc(CN2C[C@@H]3COC[C@]3(CNC(=O)c3ccno3)C2)n1,-30

# From ChEMBL document CHEMBL4513216, “Probing the Open Global Health Chemical Diversity Library for Multistage-Active Starting Points for Next-Generation Antimalarials” (ACS Infect Dis, 2020)
